Bioassay records (PubChem BioAssay)
AmpC no deterg: qHTS Inhibitors of AmpC Beta-Lactamase (assay without detergent); AmpC nitrocefin hydrolysis, absorbance 480 nm, 0.0001% Triton; Potency, µM (top dose mostly 57.1 µM), for the others: at the highest dose activity change, negative = inhibition, actives largely listed as inhibitors; 0.52% of 330,000 active; AID 485341, 2010;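 further: potency means the concentration at half of the fitted maximal effect; plate controls were no compound for no effect and no enzyme for full effect; nearly all actives have a fitted effect of over 20% in size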
Target sequence (P00811 whole entry, looked up): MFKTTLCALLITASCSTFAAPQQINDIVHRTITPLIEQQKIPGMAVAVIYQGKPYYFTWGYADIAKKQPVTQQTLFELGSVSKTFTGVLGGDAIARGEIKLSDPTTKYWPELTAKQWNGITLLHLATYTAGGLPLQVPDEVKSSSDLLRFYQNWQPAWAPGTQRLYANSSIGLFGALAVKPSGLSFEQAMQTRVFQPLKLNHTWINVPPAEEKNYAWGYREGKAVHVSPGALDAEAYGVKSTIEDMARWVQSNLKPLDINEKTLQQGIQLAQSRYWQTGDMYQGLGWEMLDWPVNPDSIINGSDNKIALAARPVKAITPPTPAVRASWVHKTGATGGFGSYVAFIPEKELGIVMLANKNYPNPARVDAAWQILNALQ
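20 mM phosphate pH 7.0 + 0.01% (detergent screen) or 0.0001% Triton X-100; 5.3 nM AmpC reagent; cpd preinc 15 min RT; nitrocefin (800 uM stock) to start; A480 q20 s × 4 min; Activity was normalised to no-enzyme and no-compound control wells.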
Cycloheximide cs: Cycloheximide Counterscreen for Small Molecule Inhibitors of Shiga Toxin; AID 2314, 2010; cell reporter, cycloheximide protein synthesis inhibition counterscreen; max response, %; 12% of 300,000 active; in the data active means max response mostly above about 13%, no sharp cut-off; inactive means mostly below about 14%; further: read at 38.3 µM for the half of the compounds with a filed dose; 0% is about no effect
Shiga toxin inh: A qHTS for Small Molecule Inhibitors of Shiga Toxin; Vero cells, Shiga toxin protein synthesis inhibition reporter; inhibition, % at 38.7 µM; 9.2% of 290,000 active; in the data active means inhibition mostly above about 28%, no sharp cut-off; inactive means mostly below about 43%; further: 0% is about no effect
AmpC inh detg: qHTS Inhibitors of AmpC Beta-Lactamase (assay with detergent); AmpC hydrolysis of nitrocefin, absorbance 480 nm, 0.01% Triton; Potency, µM (highest dose often 114 µM), inactives show top-dose activity change, negative = inhibition, hits mostly inhibitors; 0.041% of 370,000 active; AID 485294, 2010;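 further: potency means the concentration at half of the fitted maximal effect; 0% = no-compound wells and -100% = no-enzyme wells; nearly all actives have a fitted effect of over 25% in size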
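20 mM phosphate pH 7.0 + 0.01% (detergent screen) or 0.0001% Triton X-100; 5.3 nM AmpC reagent; cpd preinc 15 min RT; nitrocefin (800 uM stock) to start; A480 q20 s × 4 min; Activity was normalised to no-enzyme and no-compound control wells.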
NS1 inh: qHTS Assay for Inhibitors of Influenza NS1 Protein Function; Potency, µM (highest dose often 46.1 µM), inactives show at the top dose activity, positive = more growth; 0.4% of 270,000 active; AID 2326, 2010; calls by dose curve; further: potency means the concentration at half of the fitted maximal effect; actives are rising curves; nearly all actives have a fitted effect of over 50% in size
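Compounds were scored for reversing the slow growth caused by influenza A NS1 in S. cerevisiae, measured by optical density at 600 nm. Assay medium contained 2% galactose at pH 6.0; NS1-free yeast of the same strain were the positive control.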
Numbers without * were called inactive; ? = inconclusive; . = no result given; + = active, no number. Only a selection was taken, and hits are over-represented in it overall. Unless noted, the call rests on the fitted dose curve; in most records, active means well fitted curve in the direction sought with a large enough effect; inconclusive means small, poorly fitted or top-dose-only effect, or another doubt; inactive means no such curve, though single readings can be large; an effect the other way counts as inactive or inconclusive.

SMILES	AmpC no deterg	Cycloheximide cs	Shiga toxin inh	AmpC inh detg	NS1 inh
COC(=O)c1ccc(NC(=O)CSc2nccn2CCc2ccccc2)cc1	-23%	44*	88	1%	-5%
O=C(NCCO)c1ccc(CSc2nc3ccccc3[nH]2)cc1	-14%	17*	19	-8%	6%
Cc1ccc(Nc2nc(Cl)nc(NC(C)(C)C)n2)cc1	-24%	54*	60*	-7%	-15%
O=C(Nc1ccc(N2CCOCC2)c(Cl)c1)c1ccccc1Cl	-2%	30*	60*	-5%	4%
CC(=O)c1ccc(NC(=O)C2(c3ccccc3)CCOCC2)cc1	-11%	37*	112*	2%	-24%
CCC(=O)Nc1nc2ccc(NC(=O)c3cc(OC)c(OC)c(OC)c3)cc2s1	-31%	8	19	0%	.
O=C(Nc1ccc(Cl)cc1)NC1CCCCNC1=O (stereo not given)	-8%	28*	46*	-10%	6%
O=C(Cc1cccs1)Nc1c(C(=O)Nc2ccc(F)cc2)oc2ccccc12	.	.	.	9%	.
COc1ccc(-c2noc(-c3ccc(Br)o3)n2)cc1OC	-6%	10	6	0%	3%
O=C(Nc1ccc(N2CCOCC2)cc1)c1ccncc1	-14%	14*	32*	-6%	0%
Cc1ccc2nc(NCc3ccco3)c(C=NCc3ccco3)c(=O)n2c1	13%	12*	22	1%	-60%
O=C1Nc2ccc(F)cc2C12Nc1ccccc1-c1nnc(SCc3ccccc3F)nc1O2 (stereo not given)	-56%	11	-18	4%	-7%
COc1ccc(CC(=O)O/N=C(\N)Cc2ccc(OC)c(OC)c2)cc1	35%	6	-10	?	-18%
CC(C)(C)C(=O)Nc1ccc(C(=O)NNC(=O)c2ccccc2)cc1	-19%	31*	78*	1%	.
O=C(CCC(=O)c1cccs1)NCc1ccccc1Cl	-23%	.	.	.	.
COc1ccccc1CC(=O)NCc1nn(-c2ccccc2)nc1C	-12%	1	4	5%	0%
CN1CCN(CCCNC(=O)c2ccc(NC(=O)C3=CSCCO3)cc2)CC1	-8%	2	13	-7%	-9%
COc1ccc(CCC(=O)Nc2ncc(C)s2)cc1	-20%	17*	35*	1%	4%
COc1ccc(-c2cc(C(=O)Oc3ccc(C)cc3)c3ccccc3n2)cc1	.	.	.	10%	.
Cc1ccc(-n2nc3ccc(NC(=S)NC(=O)/C=C/c4ccco4)cc3n2)cc1	-19%	12	37*	-3%	14%
O=C(NC(=S)Nc1ccccc1Br)c1ccco1	-16%	54*	99*	4%	-26%
CC1(NC(=O)NCCCCCCNC(=O)NC2(C)CCS(=O)(=O)C2)CCS(=O)(=O)C1 (stereo not given)	-7%	-5	-7	-7%	2%
NC(=S)NNc1cccc2cccnc12	-3%	19*	39*	8%	0%
Cc1ccc(-n2nc3c(n2)/C(=N/O)CC/C3=N\O)cc1	-19%	44*	48*	-8%	0%
COC(=O)c1ccccc1-c1c2ccc(=N)cc-2oc2cc(N)ccc12	-10%	.	.	?	.
SMILES	AmpC no deterg	Cycloheximide cs	Shiga toxin inh	AmpC inh detg	NS1 inh
Cn1c(C(=O)NCc2ccccn2)cc2c(=O)n3ccccc3nc21	-17%	29*	58*	-9%	-10%
COc1ccc(O)c(-c2cc(-c3ccccc3[N+](=O)[O-])[nH]n2)c1	-34%	25*	-3	?	-25%
COc1ccccc1C1(CC(=O)O)CCOC(C(C)C)C1 (stereo not given)	-16%	-2	-10	-2%	7%
O=C(Nc1ccc2c(c1)OCO2)c1cc(-c2ccc(O)cc2)on1	-19%	40*	106*	-4%	10%
O=C1c2ccccc2C(=O)N1c1ccc(Cl)cc1	1%	10	-11	-4%	-3%
O=C(Nc1cccnc1)Nc1ccc(Br)cc1Cl	-41%	29*	56*	-14%	-31%
C#CCSc1nnc(-c2c[nH]c3ccccc23)n1C	-11%	18*	2	?	-16%
O=C(NC1CCC(O)CC1)c1ccc(-c2ccc(Cl)cc2)o1 (stereo not given)	30%	.	.	-16%	.
Nn1c(-c2ccccc2Cl)nnc1-c1ccccc1Cl	-16%	32*	+	-12%	-17%
COc1ccc(C(=O)c2sc(Nc3ccccc3)nc2N)cc1OC	-33%	1	-7	-7%	1%
O=C(C1CCC1)N1CCCc2cc(S(=O)(=O)N3CCN(c4cccc(Cl)c4)CC3)ccc21	.	.	.	5%	.
Cc1cc(C)c(C(=O)CC(=O)c2ccccc2Cl)c(O)c1	-29%	22*	22	3%	-73%
O=C(N/N=C/c1cc2ccccc2nc1Cl)[C@H]1C[C@@H]1c1ccccc1	-12%	-2	-16	-13%	14%
Cc1cc(SCC(=O)c2cccs2)nc2ccccc12	-24%	42*	73*	0%	6%
Cc1ccc(Cn2c(=O)n(Cc3ccccc3)c(=O)c3oc4ccccc4c32)cc1	.	.	.	24%	.
Cc1cccc(NC(=O)c2ccc(CN3CC(=O)N4CCCCC4C3=O)cc2)c1C (stereo not given)	.	.	.	3%	.
Cc1nn(-c2ccccc2)c(C)c1/C=N/Nc1nc2ccccc2[nH]1	-2%	82*	149*	?	?
COc1ccc(NC(=O)c2sc3nc4c(cc3c2N)CCCCCC4)cc1OC	.	.	.	3%	.
CC1CC1C(=O)Nc1nc(-c2cccs2)c(-c2cccs2)s1 (stereo not given)	-34%	19*	-41	?	-8%
COCCNc1ncnc2c1cnn2-c1ccc(Cl)cc1	-5%	43*	73*	-15%	.
